Tau fibril ThT = qHTS for Inhibitors of Tau Fibril Formation, Thioflavin T Binding; AID 1460, 2008; Potency, µM (titrated, usually from 57.4 µM), inactives show top-dose activity, negative = inhibition, hits mostly inhibitors; Microtubule-associated protein tau (Homo sapiens), P10636; recombinant tau K18 P301L, heparin-induced fibrillization, ThT fluorescence; actives 2.1% (n = 270,000); note: potency is the fitted concentration of half-maximal effect; nearly all actives have a fitted effect of over 55% in size
Target sequence (P10636 561-689 P618L limits assumed): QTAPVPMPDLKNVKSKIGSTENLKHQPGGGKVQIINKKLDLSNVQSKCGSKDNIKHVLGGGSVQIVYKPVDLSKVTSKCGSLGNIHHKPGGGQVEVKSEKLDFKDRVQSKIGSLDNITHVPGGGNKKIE
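Tau K18 P301L fragment (15 uM unlabeled plus 0.24 uM Alexa 594-labeled) in 100 mM sodium acetate pH 7 with compound, fibrillization induced by 20 uM heparin for 6 hr at 37 C. Thioflavin T (30 uM) added, fluorescence read after 1 hr (ex 450, em 510 nm).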
Tau fluor cs = Counterscreen qHTS for Inhibitors of Tau Fibril Formation, Fluorescence Polarization | actives 0.93% (n = 280,000) | Potency, µM (top dose mostly 57.7 µM), for the others: at the top dose activity change, negative = decrease | AID 1463, 2008 | tau K18 P301L Alexa594 fluorescence, heparin fibrillization; note: potency is the fitted concentration of half-maximal effect; nearly all actives have a fitted effect of over 55% in size
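Human tau K18 P301L (15 uM unlabeled, 0.24 uM Alexa 594-labeled) in 100 mM sodium acetate pH 7 with 20 uM heparin, 6 hr at 37 C. ThT 30 uM added, 1 hr ambient; Alexa 594 FP and total fluorescence read at 555/632 nm.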
G9a block = qHTS Assay for Inhibitors of Histone Lysine Methyltransferase G9a; Histone-lysine N-methyltransferase EHMT2 (Homo sapiens), Q96KQ7; G9a H3K9 monomethylation, AlphaScreen, 2 h; Potency, µM (titrated, usually from 102 µM), without a hit: at the top dose activity, negative = inhibition, most hits filed as inhibitors; actives 8.8% (n = 350,000); AID 504332, 2011; note: potency is the fitted concentration of half-maximal effect; nearly all actives have a fitted effect of over 75% in size
Target sequence (Q96KQ7 913-1193 limits assumed): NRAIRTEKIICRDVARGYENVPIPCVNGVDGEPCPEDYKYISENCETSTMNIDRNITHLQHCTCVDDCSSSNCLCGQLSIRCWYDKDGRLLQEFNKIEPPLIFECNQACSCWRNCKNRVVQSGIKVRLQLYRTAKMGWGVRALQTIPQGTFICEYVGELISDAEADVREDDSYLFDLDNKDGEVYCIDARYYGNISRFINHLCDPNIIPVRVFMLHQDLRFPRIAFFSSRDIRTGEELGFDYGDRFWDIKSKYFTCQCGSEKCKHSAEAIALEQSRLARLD
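G9a (20 nM) was preincubated 15 min with compound, then reacted 2 h at room temperature with 500 nM biotin-H3K9 peptide and 20 µM SAM. Monomethyl-H3K9 detected by AlphaScreen using anti-H3K9me1 antibody.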
Tau FP inhib = qHTS for Inhibitors of Tau Fibril Formation, Fluorescence Polarization. Microtubule-associated protein tau (Homo sapiens), P10636. K18 P301L tau heparin fibrillization, Alexa594 FP, 6 h. Potency, µM (highest dose often 57.7 µM), inactives show top-dose activity, negative = inhibition, usual class: inhibitors. actives 0.39% (n = 280,000). AID 1468, 2008; note: potency is the fitted concentration of half-maximal effect; nearly all actives have a fitted effect of over 55% in size
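Quantitative HTS format: compounds meet 15 uM recombinant K18 P301L tau and Alexa 594-tau tracer in 100 mM sodium acetate pH 7; 20 uM heparin triggers fibrillization at 37 C over 6 hr; FP gives the signal.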
Sfp PPTase inh = qHTS Assay for Inhibitors of Bacillus subtilis Sfp phosphopantetheinyl transferase (PPTase); actives 3.5% (n = 310,000); Potency, µM, for the others: largest response in the series, negative = inhibition, usual class: inhibitors; Biochemical Sfp PPTase activity, qHTS; 4'-phosphopantetheinyl transferase ffp (Bacillus subtilis), Q9F4F7; AID 1490, 2009;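 note: the enzyme is Sfp with the accession as filed and its product quenches rhodamine fluorescence; potency is the fitted concentration of half-maximal effect; 0% = enzyme reaction without inhibitor and -100% = no enzyme wells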
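Compounds were incubated with enzyme (final 15 nM) for 15 min at room temperature before substrate addition started the reaction. Fluorescence at 525 nm excitation, 598 nm emission was recorded immediately and after 30 minutes.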
Coupling enz = qHTS Assay for Inhibitors of Fructose-1,6-bisphosphate Aldolase from Giardia Lamblia: Coupling assay counterscreen | coupling enzyme system counterscreen, AmpLite Red fluorescence | activity change, negative = inhibition, % at 58.2 µM, hits read low | actives 0.67% (n = 290,000) | AID 2472, 2010; in the data active = activity change below about -30%
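Activity here indicates interference with the coupling reaction, not aldolase inhibition. Compounds at 57.5 uM final met coupling enzymes for 10 min at RT; substrate and AmpLite Red detection followed, with a 525/598 nm fluorescence read after 20 min.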
Starred values were filed as active, the others as inactive; [ ] = dose if it differs, or a comment. Only some compounds are listed: those with a hit (about 11% of all), similar ones and a draw of the others. Unless noted, calls come from the whole dose curve; as a rule, active = well fitted curve in the direction sought with a large enough effect; inconclusive = small, poorly fitted or top-dose-only effect, or another doubt; inactive = no such curve, though single readings can be large; an effect the other way counts as inactive or inconclusive. Unless noted, % is set by controls: 0 for no effect and ±100 for the full control effect.

Screening O=S(=O)(Cc1noc(-c2ccc(Cl)cc2)n1)Cc1ccco1 returned Tau fibril ThT -5%, Tau fluor cs -12%, Tau FP inhib 7%, Sfp PPTase inh 4µM* and Coupling enz 12.
COc1cc2ccccc2cc1C(=O)N(CCN(C)C)c1nc2c(C)cccc2s1 was read as G9a block 13µM*, Sfp PPTase inh inconclusive and Coupling enz 0.
For COc1cc(/C=N/n2c(-c3n[nH]c4c3CCC4)n[nH]c2=S)cc(OC)c1O the results were Tau fibril ThT 0%, Tau fluor cs -2%, G9a block inconclusive, Tau FP inhib -1%, Sfp PPTase inh 56µM* and Coupling enz -3.
O=C1N/C(=C\c2ccc(O)cc2)C(=O)c2ccccc21 was read as Tau fibril ThT inconclusive, Tau fluor cs -28%, Tau FP inhib -4%, Sfp PPTase inh -77% and Coupling enz -31*.
For Cc1ccc(Nc2cc(C)c3c(O)cccc3n2)cc1C the results were Tau fluor cs 14µM*[quencher], Tau FP inhib inconclusive, Sfp PPTase inh 50µM* and Coupling enz -37*.
CCn1c(=O)n(CC)c2cc(N3CCCC3)c(NC(=O)c3ccc(C)cc3)cc21 was read as G9a block 56µM* and Sfp PPTase inh 1%.
For Cc1cc(C(=O)CN2C(=O)NC(c3ccccc3)(c3ccccc3)C2=O)c(C)n1Cc1ccco1 the results were Tau fibril ThT -3%, Tau fluor cs 3%, G9a block -37%[59 µM], Tau FP inhib 1%, Sfp PPTase inh 6% and Coupling enz -9.
CC1Cc2ccccc2N1S(=O)(=O)c1cccc(C(=O)N2CC(=O)Nc3ccccc32)c1 (centres undefined) was read as Tau fibril ThT -10%, Tau fluor cs -26%, G9a block 71µM*, Tau FP inhib 0%, Sfp PPTase inh 0% and Coupling enz -7.
Screening CCOC(=O)N1CCc2c(sc(NCc3cccc(F)c3)c2C(=O)Nc2ccc(OCC)cc2)C1 returned Tau fibril ThT inconclusive, Tau fluor cs inconclusive, G9a block 2µM* and Tau FP inhib -9%.
For COc1ccc2sc(C)[n+](C)c2c1 the results were Tau fibril ThT inconclusive, Tau fluor cs -9%, G9a block inconclusive, Tau FP inhib -20%, Sfp PPTase inh 45µM* and Coupling enz 0.
For CCOC(=O)c1nn(-c2ccccc2C)c(=O)c(C#N)c1C the results were Tau fibril ThT inconclusive, Tau fluor cs -17%, G9a block 89µM*, Tau FP inhib 0%, Sfp PPTase inh 0% and Coupling enz -23.
For COC(=O)c1ccc2c(c1)N(CC(=O)Nc1ccc(C)cc1Cl)C(=O)c1ccccc1S2 the results were Tau fibril ThT -1%, Tau fluor cs -1%, G9a block 2%[59 µM] and Tau FP inhib -6%.
Cn1c(=O)c2c(n3c4ccccc4nc13)NC(=O)CC2c1cccc(F)c1 (centres undefined) was read as Tau fibril ThT -4%, Tau fluor cs 0%, G9a block 2%[59 µM] and Tau FP inhib 3%.
For COC(=O)c1c(NC(=O)CN(C)CC(=O)Nc2ccc(C)cc2)sc2c1CCC(C)C2 (centres undefined) the results were G9a block -12%[59 µM].
Cc1c(Cl)cccc1NC(=O)CSc1nc(=O)n(Cc2ccccn2)c2c1CCC2 was read as Tau fibril ThT -6%, Tau fluor cs -5%, G9a block 1%[59 µM] and Tau FP inhib -1%.
`CCNC(=S)NCCN1CCCCC1` gave Tau fibril ThT -13%, Tau fluor cs -8%, G9a block -10%, Tau FP inhib -6%, Sfp PPTase inh 10% and Coupling enz 3.
O=C(/C=C/c1cccs1)c1ccc(N2CCOCC2)cc1 was read as Tau fibril ThT 16µM*, Tau fluor cs -22%, G9a block -43%, Tau FP inhib -5%, Sfp PPTase inh -4% and Coupling enz 0.
Screening Cc1ccc(OC(C)C(=O)N(C)Cc2ccccc2)c([N+](=O)[O-])n1 (centres undefined) returned G9a block 73% and Sfp PPTase inh -1%.
`C=CC1=C(C)C2=Cc3c(C=C)c(C)c4[n]3[Sn+2][n]3c(c(C)c(CCC(=O)O)c3=CC3=NC(=C4)C(C)=C3CCC(=O)O)=CC1=N2` gave Tau fibril ThT inconclusive, Tau fluor cs -12%, Tau FP inhib 18µM*, Sfp PPTase inh 10µM* and Coupling enz -18.
Screening CC1CCCN(c2ccc(C(=O)Nc3cccnc3)cc2[N+](=O)[O-])C1 (centres undefined) returned Tau fibril ThT inconclusive, Tau fluor cs -25%, G9a block 50µM*, Tau FP inhib -2%, Sfp PPTase inh -2% and Coupling enz -1.
`CC(=O)CCc1c(C)c2cccc(C)c2[nH]c1=O` gave Tau fibril ThT -12%, Tau fluor cs -14%, G9a block inconclusive, Tau FP inhib -4%, Sfp PPTase inh 3% and Coupling enz 0.
Screening Clc1cccc(CSc2nccn2-c2ccccc2)c1 returned Tau fibril ThT 2%, Tau fluor cs -2%, Tau FP inhib -4%, Sfp PPTase inh -16% and Coupling enz -3.
For O=C(C1CCCN(S(=O)(=O)c2ccc(Br)cc2)C1)N1CCOCC1 (centres undefined) the results were G9a block 20% and Sfp PPTase inh 0%.
Screening Cc1nc2oc(C(=O)c3ccc(Br)cc3)c(N)c2c2c1COC(C)(C)C2 returned Tau fibril ThT inconclusive, Tau fluor cs -5%, G9a block 25µM*, Tau FP inhib 3%, Sfp PPTase inh -7% and Coupling enz 5.
